According to PubChem BioAssay (NCI):
This is part of a sample that, as a whole, favours compounds with a hit. Of some 79,000 tested, about 15% had one in any assay. The source made the active and inactive calls. No stated cut-off is given here; in the data, active means growth inhibition above about 70%; inactive means the rest.

How the values were obtained:
[1] = NCI Yeast Anticancer Drug Screen. Data for the rad52 strain (AID 147);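 further: 0% = growth of vehicle-treated control cultures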; conditions: S. cerevisiae rad52 mutant growth inhibition, active compounds read high
In short: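 Yeast strain carrying a DNA damage repair alteration was exposed to test compounds. Growth inhibition was measured relative to vehicle-treated controls.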

[2] = NCI Yeast Anticancer Drug Screen. Data for the wt1 strain (AID 149);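 further: 0% = growth of vehicle-treated wt1 cultures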; conditions: S. cerevisiae wt1 strain (SPY 50644) growth inhibition, active compounds read high
In short: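 Yeast wt1 strain exposed to compounds; growth inhibition measured relative to vehicle-treated controls.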

[3] = NCI Yeast Anticancer Drug Screen. Data for the rad50EPP+ strain (AID 151);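 further: 0% = growth of vehicle-treated control cultures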; conditions: S. cerevisiae rad50 mutant strain, active compounds read high
In short: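 Yeast strain carrying rad50 alteration (rad50EPP+) exposed to compounds; growth inhibition measured relative to vehicle-treated controls.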

[4] = NCI Yeast Anticancer Drug Screen. Data for the mgt1 strain (AID 153); conditions: S. cerevisiae mgt1 mutant growth inhibition, active compounds read high
In short: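 Yeast mgt1 strain (DNA repair/cell-cycle alteration panel) exposed to compounds; growth inhibition measured relative to vehicle-treated controls.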

[5] = NCI Yeast Anticancer Drug Screen. Data for the rad50 strain (AID 155);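 further: 0% = growth of vehicle-only cultures of the same strain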; conditions: S. cerevisiae rad50 strain growth inhibition, active compounds read high
In short: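 Yeast carrying a defined DNA repair defect were exposed to test compounds, and growth was compared with vehicle-treated controls to give percent inhibition.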

[6] = NCI Yeast Anticancer Drug Screen. Data for the mec2-1 strain (AID 157); conditions: S. cerevisiae mec2-1 strain, active compounds read high
In short: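 mec2-1 yeast strain, carrying an alteration in DNA damage repair or cell cycle control, was exposed to compounds; growth inhibition was measured relative to vehicle-treated controls.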

[7] = NCI Yeast Anticancer Drug Screen. Data for the rad14 strain (AID 159);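 further: 0% = growth of vehicle-treated control cultures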; conditions: S. cerevisiae rad14 strain growth inhibition, active compounds read high
In short: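 Yeast cells carrying a defined DNA-repair defect were exposed to compounds, and growth inhibition was calculated relative to vehicle-treated control cultures.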

[8] = NCI Yeast Anticancer Drug Screen. Data for the sgs1 mgt1 strain (AID 161);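 further: 0% = growth of cultures given vehicle only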; conditions: S. cerevisiae sgs1 mgt1 strain, active compounds read high
In short: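 Yeast cells carrying a defined DNA-repair defect were exposed to test compounds. Growth inhibition was measured relative to vehicle-treated controls.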

[9] = NCI Yeast Anticancer Drug Screen. Data for the CLN2oe strain (AID 163);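 further: 0% = growth of vehicle-only control cultures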; conditions: S. cerevisiae CLN2oe strain, active compounds read high
In short: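 Yeast cells carrying a defined cell-cycle control alteration were exposed to test compounds. Growth inhibition was scored against vehicle-treated control cultures.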

[10] = NCI Yeast Anticancer Drug Screen. Data for the cln2 rad14 strain (AID 165);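 further: 0% = growth equal to vehicle treated cultures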; conditions: S. cerevisiae cln2 rad14 strain, active compounds read high
In short: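 Yeast carrying cln2 and rad14 alterations (cell cycle control and DNA damage repair) were exposed to compounds. Growth inhibition was measured against vehicle-treated controls.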

[11] = NCI Yeast Anticancer Drug Screen. Data for the bub3 strain (AID 167); conditions: S. cerevisiae bub3 mutant strain, active compounds read high
In short: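 Compounds were applied to a genetically altered yeast strain carrying a cell-cycle control defect. Growth inhibition was scored against vehicle-treated controls.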

[12] = NCI Yeast Anticancer Drug Screen. Data for the wt2 strain (AID 169);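 further: 0% = growth of vehicle-treated yeast cultures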; conditions: S. cerevisiae wt2 strain growth inhibition, active compounds read high
In short: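 Yeast cells were exposed to test compounds, and growth inhibition was measured relative to vehicle-treated controls.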

[13] = NCI Yeast Anticancer Drug Screen. Data for the mlh1 strain (AID 171);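 further: 0% = growth of vehicle-treated control cultures of the same strain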; conditions: S. cerevisiae mlh1 strain growth inhibition, active compounds read high
In short: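 Yeast carrying a defined genetic alteration in DNA damage repair or cell cycle control were exposed to test compounds. Growth inhibition was measured relative to vehicle-treated controls.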

[14] = NCI Yeast Anticancer Drug Screen. Data for the sgs1 strain (AID 173);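 further: 0% = growth of vehicle-only control cultures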; conditions: S. cerevisiae sgs1 mutant, active compounds read high
In short: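 Yeast mutant strains carrying defined defects in DNA damage repair or cell cycle control were exposed to test compounds. Growth inhibition was scored against vehicle-treated controls.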

[15] = NCI Yeast Anticancer Drug Screen. Data for the mlh1 rad18 strain (AID 175); conditions: S. cerevisiae mlh1 rad18 strain growth inhibition, active compounds read high
In short: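 Growth inhibition of the yeast strain was measured after compound exposure and expressed relative to vehicle-treated controls. The strain carries defined defects in DNA damage repair.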

[16] = NCI Yeast Anticancer Drug Screen. Data for the rad18 strain (AID 177); conditions: S. cerevisiae rad18 mutant growth inhibition, active compounds read high
In short: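 Yeast carrying a defined DNA damage repair alteration were exposed to compounds. Growth inhibition was expressed relative to vehicle-treated controls.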

[17] = at 5.0 µM (retest, dose inferred, filed as 0.5)
[18] = at 50.0 µM (retest, dose inferred, filed as 5.0)

Measured: growth inhibition

CCOC(=S)SSSC(=S)OCC
inactive: [1]; at 1.2 µM 4% | [1]; at 3.7 µM 17% | [2]; at 1.2 µM -3% | [2]; at 3.7 µM 3% | [2]; at 11.0 µM 31% | [3]; at 1.2 µM 18% | [3]; at 3.7 µM 51% | [4]; at 1.2 µM -1% | [4]; at 3.7 µM 6% | [4]; at 11.0 µM 31% | [4]; at 100.0 µM 56% | [5]; at 1.2 µM 7% | [5]; at 3.7 µM 19% | [5]; [17] 43% | [5]; at 50.0 µM 29.6% | [6]; at 1.2 µM -6% | [6]; at 3.7 µM -5% | [6]; at 11.0 µM 20% | [6]; at 50.0 µM 19.4% | [7]; at 1.2 µM 0% | [7]; at 3.7 µM 5% | [7]; at 11.0 µM 40% | [8]; [17] 9% | [8]; at 50.0 µM 41.2% | [9]; at 1.2 µM -2% | [9]; at 3.7 µM -1% | [9]; at 11.0 µM 18% | [9]; at 33.0 µM 57% | [10]; [17] 1% | [10]; at 50.0 µM -2.7% | [11]; at 1.2 µM -5% | [11]; at 3.7 µM -4% | [11]; [17] -3% | [11]; at 11.0 µM 36% | [11]; at 50.0 µM 50.4% | [12]; at 1.2 µM -1% | [12]; at 3.7 µM 0% | [12]; at 11.0 µM 33% | [13]; at 1.2 µM 3% | [13]; at 3.7 µM 7% | [13]; at 11.0 µM 41% | [14]; at 1.2 µM 0% | [14]; at 3.7 µM 9% | [14]; at 11.0 µM 56% | [15]; [17] 55% | [15]; at 50.0 µM 27.2% | [16]; at 1.2 µM 0% | [16]; at 3.7 µM 8% | [16]; at 11.0 µM 56%
active: [1]; at 11.0 µM 70% | [1]; at 33.0 µM 97% | [1]; at 100.0 µM 99% | [2]; at 33.0 µM 88% | [2]; at 100.0 µM 99% | [3]; at 11.0 µM 93% | [3]; at 33.0 µM 99% | [3]; at 100.0 µM 99% | [4]; at 33.0 µM 96% | [5]; at 11.0 µM 76% | [5]; at 33.0 µM 99% | [5]; [18] 99% | [5]; at 100.0 µM 99% | [6]; [17] 87% | [6]; at 33.0 µM 91% | [6]; [18] 100% | [6]; at 100.0 µM 99% | [7]; at 33.0 µM 96% | [7]; at 100.0 µM 99% | [8]; [18] 99% | [9]; at 100.0 µM 95% | [10]; [18] 92% | [11]; at 33.0 µM 95% | [11]; [18] 99% | [11]; at 100.0 µM 99% | [12]; at 33.0 µM 95% | [12]; at 100.0 µM 99% | [13]; at 33.0 µM 95% | [13]; at 100.0 µM 99% | [14]; at 33.0 µM 98% | [14]; at 100.0 µM 99% | [15]; [18] 99% | [16]; at 33.0 µM 98% | [16]; at 100.0 µM 99%

COc1cc(OC)c(CSCC(NC(=O)OCC2c3ccccc3-c3ccccc32)C(=O)O)c(OC)c1 (stereo not drawn)
inactive: [1]; at 1.2 µM 0% | [1]; at 3.7 µM 5% | [1]; at 11.0 µM 48% | [2]; at 1.2 µM 1% | [2]; at 3.7 µM 9% | [2]; at 11.0 µM 55% | [3]; at 1.2 µM -2% | [3]; at 3.7 µM -2% | [3]; at 11.0 µM -1% | [3]; at 33.0 µM 0% | [3]; at 100.0 µM -3% | [4]; at 1.2 µM -2% | [4]; at 3.7 µM 8% | [4]; at 11.0 µM 52% | [5]; at 1.2 µM -6% | [5]; at 3.7 µM -9% | [5]; [17] 15% | [5]; at 11.0 µM 43% | [6]; at 1.2 µM 2% | [6]; at 3.7 µM 11% | [6]; [17] 12% | [6]; at 11.0 µM 55% | [7]; at 1.2 µM -2% | [7]; at 3.7 µM 10% | [7]; at 11.0 µM 68% | [8]; [17] -4% | [9]; at 1.2 µM 0% | [9]; at 3.7 µM 13% | [9]; at 11.0 µM 68% | [10]; [17] 52% | [11]; at 1.2 µM 0% | [11]; at 3.7 µM 10% | [11]; [17] 3% | [11]; at 11.0 µM 61%
active: [1]; at 33.0 µM 97% | [1]; at 100.0 µM 98% | [2]; at 33.0 µM 96% | [2]; at 100.0 µM 99% | [4]; at 33.0 µM 97% | [4]; at 100.0 µM 98% | [5]; at 33.0 µM 94% | [5]; [18] 99% | [5]; at 50.0 µM 98.6% | [5]; at 100.0 µM 98% | [6]; at 33.0 µM 96% | [6]; [18] 99% | [6]; at 50.0 µM 99.2% | [6]; at 100.0 µM 98% | [7]; at 33.0 µM 96% | [7]; at 100.0 µM 99% | [8]; [18] 98% | [8]; at 50.0 µM 99% | [9]; at 33.0 µM 99% | [9]; at 100.0 µM 98% | [10]; [18] 99% | [10]; at 50.0 µM 98.4% | [11]; at 33.0 µM 95% | [11]; [18] 99% | [11]; at 50.0 µM 99.2% | [11]; at 100.0 µM 98%
